SMILES strings stand for the structures. The campaign covered roughly 310,000 compounds. About 14,000 (4.5%) showed an effect of 50% or more. The effect is printed as a negative number. This is one part of a sample in which strong results are shown more often than they occur.
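Also: peak tail current of the secondary pulse compared with the same well before compound.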

human ether-à-go-go-related gene (hERG) potassium channel, sequence (Q12809 whole entry, looked up): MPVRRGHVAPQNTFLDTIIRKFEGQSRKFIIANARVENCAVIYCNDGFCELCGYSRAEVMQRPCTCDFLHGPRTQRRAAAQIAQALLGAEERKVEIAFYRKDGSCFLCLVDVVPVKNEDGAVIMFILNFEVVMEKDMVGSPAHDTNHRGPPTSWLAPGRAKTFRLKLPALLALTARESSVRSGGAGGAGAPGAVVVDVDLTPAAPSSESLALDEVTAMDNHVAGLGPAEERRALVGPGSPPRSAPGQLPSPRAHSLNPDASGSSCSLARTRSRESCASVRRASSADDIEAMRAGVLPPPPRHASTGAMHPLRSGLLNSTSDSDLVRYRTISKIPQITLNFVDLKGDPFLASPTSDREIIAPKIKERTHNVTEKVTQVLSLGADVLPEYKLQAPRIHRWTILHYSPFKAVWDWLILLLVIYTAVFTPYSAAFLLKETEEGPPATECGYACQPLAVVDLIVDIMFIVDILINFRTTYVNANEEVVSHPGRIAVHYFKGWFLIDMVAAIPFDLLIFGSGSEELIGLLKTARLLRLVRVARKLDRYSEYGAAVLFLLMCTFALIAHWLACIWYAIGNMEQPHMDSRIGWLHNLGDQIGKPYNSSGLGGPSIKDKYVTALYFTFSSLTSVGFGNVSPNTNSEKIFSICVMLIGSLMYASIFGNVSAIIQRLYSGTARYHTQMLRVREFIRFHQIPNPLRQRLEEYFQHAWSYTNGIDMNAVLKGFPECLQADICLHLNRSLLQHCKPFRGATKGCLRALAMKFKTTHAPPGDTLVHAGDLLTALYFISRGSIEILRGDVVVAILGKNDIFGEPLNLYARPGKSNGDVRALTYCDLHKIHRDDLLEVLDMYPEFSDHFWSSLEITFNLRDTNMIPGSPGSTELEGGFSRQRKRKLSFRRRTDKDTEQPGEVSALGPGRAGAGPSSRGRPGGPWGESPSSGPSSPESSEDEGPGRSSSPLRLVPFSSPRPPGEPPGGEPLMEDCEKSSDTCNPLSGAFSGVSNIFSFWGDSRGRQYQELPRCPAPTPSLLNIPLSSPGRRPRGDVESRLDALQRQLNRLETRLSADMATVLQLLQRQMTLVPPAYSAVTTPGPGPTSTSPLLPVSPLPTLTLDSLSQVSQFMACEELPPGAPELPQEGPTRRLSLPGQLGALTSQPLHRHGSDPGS

The assay addresses human ether-à-go-go-related gene (hERG) potassium channel (human, UniProt Q12809). As to the kind of experiment: primary screen, population patch clamp on CHO cells stably expressing hERG; higher = less effect of the substance.
For the compound `Cc1cc(OCC(=O)NCCc2c[nH]c3ccccc23)c2c(C)c(C)c(=O)oc2c1`, the “hERG current change (%, negative = inhibition) at 10uM” value was 3.37%. The same measure for `COCCn1c(SCC(=O)Nc2cccnc2Cl)nc2ccccc2c1=O`: 4.53%; for `Cc1ccc(S(=O)(=O)NCC(=O)Nc2ccc3c(c2)OCO3)cc1`: 8.87%; for `O=C(CNC(=S)N(Cc1ccccc1F)C1CCCCC1)NCCN1CCOCC1`: 43.3%. The same measure for `CCOC(=O)C1=C(CC)OC(N)=C(C#N)C1c1ccsc1` (centres unmarked): 1.69%.

With `CN(C)C(=O)c1ccc(NC(=O)c2ccccc2Sc2ccccc2C#N)cc1`, the “hERG current change (%, negative = inhibition) at 10uM” value is 1.57%. `CCn1cc([C@@H]2C[C@H]3CN(Cc4cccc(Cl)c4)C(=O)[C@]34CCCN24)c(C)n1`: the “hERG current change (%, negative = inhibition) at 10uM” value stood at -41.7%. Under `Cc1cccc(NC(=O)C2CCN(C(=O)[C@@H]3Cc4ccccc4CN3)CC2)c1` stands -67.2%. Under `CCN(c1ccccc1)S(=O)(=O)c1cc(C(=O)OC(C)C(=O)Nc2ccc3c(c2)OCCO3)ccc1C` (centres unmarked) stands 14.1%. The same measure for `CC(C)(C)C(=O)Nc1sc2c(c1C#N)CCCCC2`: 2.28%; for `CN1CCN(c2nc3c(c(=O)n(C)c(=O)n3C)n2Cc2cccc(Br)c2)CC1`: -55.1%. Take `CC1(C)Oc2ccc3ccc(=O)oc3c2/C(=C/NCCO)C1=O`: the “hERG current change (%, negative = inhibition) at 10uM” value is 5.11%. For the compound `CC(C)NC[C@H](O)COc1ccc(CC(N)=O)cc1`, the “hERG current change (%, negative = inhibition) at 10uM” value is reported as 12.8%. The same measure for `CC(C)(CO)CN1CCC(n2nccc2NC(=O)C2CCCC2)CC1`: 11.4%; for `NC(=O)C1CC(=O)N(c2ccc(OCc3ccc([N+](=O)[O-])cc3)cc2)C1` (centres unmarked): -30.8%.

With `COc1ccc(OC)c(-c2csc(NC(=O)CSc3nnnn3C)n2)c1`, the “hERG current change (%, negative = inhibition) at 10uM” value was 4.17%.

Take `CCOc1ccccc1CN1CCN(Cc2ccc3cc(F)ccc3n2)CC1CCO` (centres unmarked): the “hERG current change (%, negative = inhibition) at 10uM” value was -65.7%.

With `CCCC(=O)c1ccc(N2CCN(C(=O)c3ccccc3)CC2)c(F)c1`, the “hERG current change (%, negative = inhibition) at 10uM” value is given as -66.7%. On to `Cc1ccc(SCc2cc(=O)c3c(=O)n(-c4ccccc4)[nH]c3[nH]2)cc1`, for which the “hERG current change (%, negative = inhibition) at 10uM” value is listed as 7.34%. On to `CN(CC1CCCN(CCc2cccc(C(F)(F)F)c2)C1)C(=O)c1ccc2nc[nH]c2c1` (centres unmarked), for which the “hERG current change (%, negative = inhibition) at 10uM” value is recorded as -33.1%. The same measure for `O=C(NCCC1CCCCN1S(=O)(=O)c1cccs1)C(=O)Nc1ccc(F)cc1` (centres unmarked): -6.79%. For the compound `COc1ccc(-c2cc(C(=O)Nc3c(C)n(C)n(-c4ccccc4)c3=O)no2)cc1`, the “hERG current change (%, negative = inhibition) at 10uM” value is given as 6.42%. Under `OC(CNCc1ccccc1)(c1ccc(F)cc1)c1ccc(F)cc1` stands -38.1%.

Consider `O=C(N1CCC(n2nc(-c3ccccc3)oc2=O)CC1)C1(c2ccccc2)CC1`, for which the “hERG current change (%, negative = inhibition) at 10uM” value is given as -17.5%. Under `O=C(Nc1cccnc1)c1cc(-c2ccc(F)cc2)on1` stands 10.9%. With `N#Cc1ccc(OCC(=O)N2CCN(c3ccc(C(F)(F)F)cn3)CC2)cc1`, the “hERG current change (%, negative = inhibition) at 10uM” value is reported as -54.7%. Regarding `Cc1cc(N2CCN(S(=O)(=O)c3ccc4ccccc4c3)CC2)n2ncnc2n1`, the “hERG current change (%, negative = inhibition) at 10uM” value was -77.7%. For the compound `O=C(NC1CCCCCCC1)c1ccc(F)cc1`, the “hERG current change (%, negative = inhibition) at 10uM” value is 4.61%. For the compound `COc1ccc(NC(=O)c2ccc(NC(=O)CSc3nccc(=O)[nH]3)cc2)cc1`, the “hERG current change (%, negative = inhibition) at 10uM” value is 15.4%. Under `COc1ccc(C(=O)Nc2sc3c(c2C(=O)O)CC(C)(C)OC3)cc1` stands -2.18%; under `C=C1CCC2[C@](C)(CO)[C@H](O)CC[C@@]2(C)[C@@H]1C/C=C1\C(=O)OC[C@H]1O` (some centres unmarked), 18.9%; under `Cc1ccc(C(CC(=O)N2CCCC2)c2ccccc2)c(O)c1` (centres unmarked), 4.04%. In the case of `CCOC(=O)CC(NC(=O)c1cc2cccc(OC)c2oc1=O)c1ccc(OC)cc1` (centres unmarked), the “hERG current change (%, negative = inhibition) at 10uM” value is reported as -5.76%. Consider `CCCNC(=O)C(=O)Nc1ccc2c(c1)N(S(=O)(=O)c1cccs1)CCC2`, for which the “hERG current change (%, negative = inhibition) at 10uM” value was -33.6%. As for `Oc1ccc(-c2ccccc2)cc1CN1CCCCCC1`, the “hERG current change (%, negative = inhibition) at 10uM” value is reported as -52.1%.

Take `COc1ccc(CC(=O)NC2CCCCCC2)c(OC)c1`: the “hERG current change (%, negative = inhibition) at 10uM” value is recorded as -3.09%. As to `COCCSc1ccccc1C(=O)Nc1nccs1`, the “hERG current change (%, negative = inhibition) at 10uM” value was -2.77%. Under `O=S(=O)(c1ccccc1)c1nc(-c2ccco2)oc1NCc1cccnc1` stands -20.1%; under `Cc1ccc(C(=O)OCC(=O)c2ccc(CC(=O)N3CCOCC3)s2)cc1C`, -31.2%; under `CN1CCN(C(=O)c2cc3cc(Cl)ccc3[nH]2)CC1.Cl`, -35.7%. In the case of `Cl.O=C(c1ccco1)N1CCN(CCOc2ccc(F)cc2)CC1`, the “hERG current change (%, negative = inhibition) at 10uM” value was -47.4%. Under `CC(C)c1nnc(NC(=O)c2ccc(S(=O)(=O)N3CCOCC3)cc2)s1` stands 6.52%; under `COc1ccc(N2CCN(C(=O)c3cccc(Br)c3)CC2)c([N+](=O)[O-])c1`, -87.1%; under `Cc1c(CN2CC[C@@H](N3CCN(c4ccccn4)CC3)[C@H](O)C2)[nH]c2ccc(F)cc12`, -60.9%. Under `COc1cc2ccccc2cc1C(=O)N1CCCCC1` stands -0.827%.

Consider `O=C(Nc1cccc(-c2cccc(Cl)c2)c1)C1CCN(Cc2ccccn2)CC1`, for which the “hERG current change (%, negative = inhibition) at 10uM” value is recorded as -77.8%. The same measure for `Cc1cccc(C(=O)N2CC3(C)CC2CC(C)(C)C3)c1` (centres unmarked): 0.368%; for `CCc1ccc(NC(=O)c2sccc2-n2cccc2)cc1`: -7.29%; for `Cc1ccc(CN2CCN(Cc3ccc4cc(F)ccc4n3)CC2CCO)o1` (centres unmarked): -30.6%. Take `Br.N=c1n(CCc2ccccc2)c2ccccc2n1Cc1ccccc1F`: the “hERG current change (%, negative = inhibition) at 10uM” value is -62.6%.

On to `O=C(c1ccc(S(=O)(=O)N2CCOCC2)cc1)N1CCN(c2ccccn2)CC1`, for which the “hERG current change (%, negative = inhibition) at 10uM” value is 4.62%.

`COC(=O)c1sc2nc(N)c(C#N)cc2c1N`: the “hERG current change (%, negative = inhibition) at 10uM” value is on record as 31.1%.

As to `O=S(=O)(Nc1ccc2nc(-c3ccco3)[nH]c2c1)c1ccccc1`, the “hERG current change (%, negative = inhibition) at 10uM” value is on record as -58.4%. In the case of `Cc1cc(C(=O)N/N=C\c2ccc(COc3ccc([N+](=O)[O-])cc3)o2)ccc1[N+](=O)[O-]`, the “hERG current change (%, negative = inhibition) at 10uM” value was -7.77%. Under `CCN1CCN(CCNC(=O)Nc2ccc([N+](=O)[O-])cc2)CC1` stands -12.2%; under `CCN(CC)C(=O)CC(c1ccc(F)cc1)c1ccc(OC)cc1` (centres unmarked), -25.1%; under `CC(=O)c1ccc(NC(=O)c2ccc(COc3ccccc3[N+](=O)[O-])o2)cc1`, -8.46%. For `CCCOc1ccc(CSC(=N)N)cc1C(=O)OC.Cl`, the “hERG current change (%, negative = inhibition) at 10uM” value is given as -0.181%. Under `O=C(CNC(=O)c1ccc(S(=O)(=O)N2CCCC2)cc1)N/N=C/c1c(Cl)cccc1Cl` stands 6.64%. The same measure for `CCOc1ccc(N(CC)S(=O)(=O)c2ccc3c(c2)oc(=O)n3C)cc1`: -5.43%; for `O=C(NCc1ccc(F)cc1)N1CCN(C(=O)c2ccccc2)CC1`: -13.5%; for `CCN(CC1CCCO1)C(=O)c1cc(COc2ccc(F)cc2F)on1` (centres unmarked): -14.8%. Under `Cc1cc(Cl)ccc1OCC(=O)N/N=C1\CCCc2ccccc21` stands -0.309%. `COc1ccccc1CC(=O)N1CCOCC1`: the “hERG current change (%, negative = inhibition) at 10uM” value worked out at 21%. Take `Cc1ccc(OCc2nc(-c3ccccn3)no2)c(Br)c1`: the “hERG current change (%, negative = inhibition) at 10uM” value is listed as -22.5%. The same measure for `Cc1c(C(=O)N2CCC(Cc3ccccc3)CC2)sc2ncnc(N3CCC(C)CC3)c12`: 8.19%; for `COc1ccc(-c2csc3ncnc(N4CCN(c5ccc(OC)cc5)CC4)c23)cc1`: -11.2%. On to `Cc1ccc2c(c1)nnc1nnc(SCC(=O)O)n12`, for which the “hERG current change (%, negative = inhibition) at 10uM” value is 3.45%. The same measure for `COc1ccc(-c2ccc(SCC(=O)NC3CCCCC3)nn2)cc1OC`: 16.4%; for `OC(CN1CCC(Cc2ccccc2)CC1)C(F)(F)F` (centres unmarked): 5.97%; for `CSCC(=O)NC1CCCc2c1cnn2-c1cc(F)cc(F)c1` (centres unmarked): -12.6%. The same measure for `CCNS(=O)(=O)c1ccc(Br)c(OC)c1`: 10.4%. Under `O=C(NCCCN1CCCC1)c1ccc2c(c1)N(Cc1ccccc1)CCS2` stands -69.6%. Regarding `CCN(Cc1ccccc1)C(=O)c1cccc(S(=O)(=O)N2CCN(c3ccc(F)cc3)CC2)c1`, the “hERG current change (%, negative = inhibition) at 10uM” value was -47.2%.

As to `CCCn1ncc(CN2CCC(Cc3cccc(F)c3)(C(=O)OCC)CC2)c1C`, the “hERG current change (%, negative = inhibition) at 10uM” value is on record as -59.7%. As to `O=C(O)CN1C(=O)/C(=C\c2cc([N+](=O)[O-])ccc2OCc2ccccc2Cl)SC1=S`, the “hERG current change (%, negative = inhibition) at 10uM” value is 29.4%. Take `COc1ccc(-c2nc3n(c(=O)c2C#N)CCCS3)cc1`: the “hERG current change (%, negative = inhibition) at 10uM” value is on record as -4.57%.

For the compound `CN1CCN(C2=Cc3ccccc3Sc3cc(F)c(F)cc32)CC1.CS(=O)(=O)O`, the “hERG current change (%, negative = inhibition) at 10uM” value is on record as -22.5%. As to `CCOc1cc(N2CCOCC2)c(OCC)cc1NC(=O)CSc1n[nH]c(N)n1`, the “hERG current change (%, negative = inhibition) at 10uM” value was 38.2%. The same measure for `O=C(NCCCO)C(=O)Nc1cc2c3c(c1)CCN3C(=O)CC2`: 11.8%. Under `Cc1nc2c(o1)CCc1ccccc1C2N1CCN(C)CC1.O=C([O-])/C=C\C(=O)[O-]` (centres unmarked) stands 12.4%; under `NC(=O)C1(N2CCCCC2)CCN(C(=O)c2cccn3c(=O)c4cc(Cl)ccc4nc23)CC1`, -30.1%. Turning to `Cc1cccc(NC(=S)Nc2cccc3ccccc23)c1`, the “hERG current change (%, negative = inhibition) at 10uM” value was 15.9%. The same measure for `COc1ccc(C(=O)CCN2CCN(c3ccc(OC)cc3)CC2)cc1`: -73.1%; for `Cc1cnc([N+](=O)[O-])n1CCOC(=O)c1cccc(F)c1`: -3.45%.

Consider `Cc1cc(C)nc(SCc2nnc(SCC#N)n2-c2cccc(Cl)c2)n1`, for which the “hERG current change (%, negative = inhibition) at 10uM” value was -17.6%.
